The compounds below were run on Plasmodium falciparum (assay: GSK_TCMDC: Inhibition of Plasmodium falciparum 3D7 in whole red blood cells, using parasite LDH activity as an index of growth. Test compounds present at 2uM).
Assay type: functional

Row | SMILES | Inhibition
1 | COc1ccc(NC(=O)Nc2cc(C)nc3cccnc23)cc1Cn1ccnc1 | 100%
2 | CC(C)CC(=O)N1CCNC[C@@H]1C(=O)NCCSCc1c(F)cccc1Cl.O=C(O)C(F)(F)F | 86%
3 | CCCNCc1ccc(-c2ccc(CN(CCOC)C(=O)c3cnc(C)cn3)cc2)nc1.O=C(O)C(F)(F)F | 81%
4 | Cc1c(C(=O)NCc2ccncc2)sc2nc(-c3cccc([N+](=O)[O-])c3)cn12 | 97%
5 | O=C(Cc1ccc(-n2cnnn2)cc1)N(Cc1cncn1Cc1cccc(C(F)(F)F)c1)CC1CC1 | 86%
6 | CN(C)C(=O)CCCn1c(CNCCCNc2cc(=O)c3ccccc3[nH]2)cc2c(Cl)cc(Cl)cc21.Cl | 89%
7 | CC(C)CNCc1ccc(-c2cccc(CNc3ccc4ncccc4c3)c2)cc1.O=C(O)C(F)(F)F | 96%
8 | CCc1cc2c3c(N)nc(N)nc3ccc2n1C(C)CC (stereo not given) | 100%
9 | Cc1cc(C(=O)Nc2nc(-c3ccccn3)nc3ccsc23)no1 | 98%
10 | COc1ccc(NC(=O)c2cc(NC(=O)C3(N)CC3)c(=O)n(Cc3ccc(C(N)=O)cc3)c2)cc1.O=C(O)C(F)(F)F | 95%
11 | N#Cc1ccc(-c2ccc(C(=O)NCCCCN3CCC(c4ccc5c(c4OCc4ccncc4)CCCC5)CC3)cc2)cc1 | 81%
12 | COc1cccc2cc(C(=O)N[C@@H](CC(C)C)C(=O)N[C@H](/C=N/NC(=O)Cc3cccnc3)CCc3ccccc3)oc12 | 82%
13 | COc1ccc2nccc([C@@H](O)CN3CCC(NCc4cc5c(cc4F)SCC(=O)N5)CC3)c2n1 | 96%
14 | CN(C)CCOc1ccc(NC(=O)NC(C)(C)c2nc(-c3ccc(Cl)c(O)c3)c(-c3ccncc3)[nH]2)cc1.Cl | 98%
15 | CCNC(=O)Nc1ccc(N(C)c2ccnc(NC3CC3)n2)cc1 | 100%
16 | CN(C)Cc1ccc2nc(-c3cccc(Cc4cc(Cl)ccc4OCc4ccc(Cl)cc4F)n3)[nH]c2c1.Cl | 93%
17 | Cc1cccc2nc(-c3cccc(-c4ccc(NC(=O)c5cnn6cccnc56)cc4)c3)[nH]c12 | 100%
18 | COc1cccc2cc(C(=O)N[C@@H](CC(C)C)C(=O)N[C@H](/C=N/NC(=O)c3ccccc3)Cc3c[nH]cn3)oc12 | 99%
19 | CCn1cc(CN2CCCC(C(=O)Nc3ccc(-c4nc5ccccc5[nH]4)cc3)C2)cn1 (stereo not given) | 100%
20 | CN(CCN(C)CC(O)c1ccc(Cl)c(Cl)c1)CC(O)c1ccc(Cl)c(Cl)c1.Cl (stereo not given) | 91%

Row | SMILES | Inhibition
21 | Cc1nc(-c2ccccc2)nc(N2CCN(C(=O)c3ccco3)CC2)c1Cc1ccccc1F | 95%
22 | CC(C)Cn1ncc2c3c(N)nc(N)nc3ccc21 | 94%
23 | O=C(Cc1ccccc1)NC(c1ccco1)c1cc(Cl)c2cccnc2c1O (stereo not given) | 89%
24 | CCN(C(=O)CSc1cc(C)c2cc(C)cc(C)c2n1)C1CCS(=O)(=O)C1 (stereo not given) | 97%
25 | Cc1ccc(C(C)C)cc1CON1C(=N)N=C(N)NC1(C)C.Cl | 94%
26 | O=C(/C=C/c1ccc2ccccc2c1)NCC1(c2ccc(-c3ccccc3)cc2)CCOCC1 | 95%
27 | O=c1c2ccccc2[nH]c2nc3ccccc3c(Nc3ccccc3)c12 | 98%
28 | COc1ccc(-c2nc(NC(=O)Cc3coc4cc(OC)ccc34)sc2C)cc1 | 100%
29 | Cc1ccc(NC(C)C(=O)Nc2ccc(C#N)cc2)cc1S(=O)(=O)N1CCCCC1 (stereo not given) | 92%
30 | Cc1cc(-c2nc3cncc(-c4cccc(CN5CCCC5Cc5cccnc5)c4)c3n2C)nn1C.O=C(O)C(F)(F)F (stereo not given) | 83%
31 | CCOC(=O)c1cn(CC)c2cc(F)c(OC3CC4CCC3(C)C4(C)C)cc2c1=O (stereo not given) | 91%
32 | CC[C@H](C)CNC(=O)c1ccnc(-c2ccc(CNCCCc3ccccc3)cc2)c1.O=C(O)C(F)(F)F | 100%
33 | CCCNc1nc(Nc2ccccc2C)nc2ccccc12 | 95%
34 | Cc1cc(Oc2ccc(-n3ccnc3)cc2)nc(N2CCN(CCCN3CCCC3)CC2)n1.O=C(O)C(F)(F)F | 90%
35 | COc1cc(OCCCN(C)Cc2ccc(OC)c(OC)c2)ccc1NC(=O)c1cccc2c(O)c3cccc(F)c3nc12 | 94%
36 | Cn1cc(CN2CCCC(COC(c3ccccc3)c3ccccc3)C2)cn1 (stereo not given) | 99%
37 | O=C(Nc1cccc(-c2nn3ccccc3c2-c2ccnc(Nc3ccc(-c4cc[nH]n4)cc3)n2)c1)c1c(F)cccc1F | 98%
38 | C[C@@H](Oc1cc(-n2cnc3cc(SCCN4CCN(C)CC4)ccc32)sc1C(N)=O)c1ccccc1Cl | 90%
39 | O=C(Cc1cccc(O)c1)NCC(Cc1ccc(O)cc1)c1ccccc1 (stereo not given) | 91%
40 | Nc1ccc(Oc2ccc(Cc3cnc(N)nc3N)cc2)cc1 | 86%

Each compound was assayed on Plasmodium falciparum (assay: GSK_TCMDC: Inhibition of Plasmodium falciparum Dd2 in whole red blood cells, using parasite LDH activity as an index of growth. Test compounds present at 2uM).
Assay type: functional

Row | SMILES | Inhibition
41 | COc1ccc(NC(=O)Nc2cc(C)nc3cccnc23)cc1Cn1ccnc1 | 41%
42 | CC(C)CC(=O)N1CCNC[C@@H]1C(=O)NCCSCc1c(F)cccc1Cl.O=C(O)C(F)(F)F | 3%
43 | CCCNCc1ccc(-c2ccc(CN(CCOC)C(=O)c3cnc(C)cn3)cc2)nc1.O=C(O)C(F)(F)F | 14%
44 | Cc1c(C(=O)NCc2ccncc2)sc2nc(-c3cccc([N+](=O)[O-])c3)cn12 | 29%
45 | O=C(Cc1ccc(-n2cnnn2)cc1)N(Cc1cncn1Cc1cccc(C(F)(F)F)c1)CC1CC1 | 0%
46 | CN(C)C(=O)CCCn1c(CNCCCNc2cc(=O)c3ccccc3[nH]2)cc2c(Cl)cc(Cl)cc21.Cl | 0%
47 | CC(C)CNCc1ccc(-c2cccc(CNc3ccc4ncccc4c3)c2)cc1.O=C(O)C(F)(F)F | 31%
48 | CCc1cc2c3c(N)nc(N)nc3ccc2n1C(C)CC (stereo not given) | 99%
49 | Cc1cc(C(=O)Nc2nc(-c3ccccn3)nc3ccsc23)no1 | 90%
50 | COc1ccc(NC(=O)c2cc(NC(=O)C3(N)CC3)c(=O)n(Cc3ccc(C(N)=O)cc3)c2)cc1.O=C(O)C(F)(F)F | 72%
51 | N#Cc1ccc(-c2ccc(C(=O)NCCCCN3CCC(c4ccc5c(c4OCc4ccncc4)CCCC5)CC3)cc2)cc1 | 57%
52 | COc1cccc2cc(C(=O)N[C@@H](CC(C)C)C(=O)N[C@H](/C=N/NC(=O)Cc3cccnc3)CCc3ccccc3)oc12 | 54%
53 | COc1ccc2nccc([C@@H](O)CN3CCC(NCc4cc5c(cc4F)SCC(=O)N5)CC3)c2n1 | 27%
54 | CN(C)CCOc1ccc(NC(=O)NC(C)(C)c2nc(-c3ccc(Cl)c(O)c3)c(-c3ccncc3)[nH]2)cc1.Cl | 98%
55 | CCNC(=O)Nc1ccc(N(C)c2ccnc(NC3CC3)n2)cc1 | 80%
56 | CN(C)Cc1ccc2nc(-c3cccc(Cc4cc(Cl)ccc4OCc4ccc(Cl)cc4F)n3)[nH]c2c1.Cl | 26%
57 | Cc1cccc2nc(-c3cccc(-c4ccc(NC(=O)c5cnn6cccnc56)cc4)c3)[nH]c12 | 73%
58 | COc1cccc2cc(C(=O)N[C@@H](CC(C)C)C(=O)N[C@H](/C=N/NC(=O)c3ccccc3)Cc3c[nH]cn3)oc12 | 90%
59 | CCn1cc(CN2CCCC(C(=O)Nc3ccc(-c4nc5ccccc5[nH]4)cc3)C2)cn1 (stereo not given) | 26%
60 | CN(CCN(C)CC(O)c1ccc(Cl)c(Cl)c1)CC(O)c1ccc(Cl)c(Cl)c1.Cl (stereo not given) | 73%

Row | SMILES | Inhibition
61 | Cc1nc(-c2ccccc2)nc(N2CCN(C(=O)c3ccco3)CC2)c1Cc1ccccc1F | 86%
62 | CC(C)Cn1ncc2c3c(N)nc(N)nc3ccc21 | 73%
63 | O=C(Cc1ccccc1)NC(c1ccco1)c1cc(Cl)c2cccnc2c1O (stereo not given) | 93%
64 | CCN(C(=O)CSc1cc(C)c2cc(C)cc(C)c2n1)C1CCS(=O)(=O)C1 (stereo not given) | 82%
65 | Cc1ccc(C(C)C)cc1CON1C(=N)N=C(N)NC1(C)C.Cl | 92%
66 | O=C(/C=C/c1ccc2ccccc2c1)NCC1(c2ccc(-c3ccccc3)cc2)CCOCC1 | 34%
67 | O=c1c2ccccc2[nH]c2nc3ccccc3c(Nc3ccccc3)c12 | 97%
68 | COc1ccc(-c2nc(NC(=O)Cc3coc4cc(OC)ccc34)sc2C)cc1 | 77%
69 | Cc1ccc(NC(C)C(=O)Nc2ccc(C#N)cc2)cc1S(=O)(=O)N1CCCCC1 (stereo not given) | 92%
70 | Cc1cc(-c2nc3cncc(-c4cccc(CN5CCCC5Cc5cccnc5)c4)c3n2C)nn1C.O=C(O)C(F)(F)F (stereo not given) | 73%
71 | CCOC(=O)c1cn(CC)c2cc(F)c(OC3CC4CCC3(C)C4(C)C)cc2c1=O (stereo not given) | 70%
72 | CC[C@H](C)CNC(=O)c1ccnc(-c2ccc(CNCCCc3ccccc3)cc2)c1.O=C(O)C(F)(F)F | 84%
73 | CCCNc1nc(Nc2ccccc2C)nc2ccccc12 | 64%
74 | Cc1cc(Oc2ccc(-n3ccnc3)cc2)nc(N2CCN(CCCN3CCCC3)CC2)n1.O=C(O)C(F)(F)F | 7%
75 | COc1cc(OCCCN(C)Cc2ccc(OC)c(OC)c2)ccc1NC(=O)c1cccc2c(O)c3cccc(F)c3nc12 | 62%
76 | Cn1cc(CN2CCCC(COC(c3ccccc3)c3ccccc3)C2)cn1 (stereo not given) | 99%
77 | O=C(Nc1cccc(-c2nn3ccccc3c2-c2ccnc(Nc3ccc(-c4cc[nH]n4)cc3)n2)c1)c1c(F)cccc1F | 98%
78 | C[C@@H](Oc1cc(-n2cnc3cc(SCCN4CCN(C)CC4)ccc32)sc1C(N)=O)c1ccccc1Cl | 65%
79 | O=C(Cc1cccc(O)c1)NCC(Cc1ccc(O)cc1)c1ccccc1 (stereo not given) | 97%
80 | Nc1ccc(Oc2ccc(Cc3cnc(N)nc3N)cc2)cc1 | 5%

From ChEMBL document CHEMBL1157539, “Thousands of chemical starting points for antimalarial lead identification” (Nature, 2010)
